In the supplement of paper PMC6897291:
Counter-ions that a name gives are not always drawn.

Tests used:
U-2932 [1] = assay: growth inhibition by drug alone (1 - RLU/untreated control) (fraction); higher = stronger inhibition; conditions: 177Lu-lilotomab satetraxetan 0 ug/ml
Outline: (§1)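 RIVA or U-2932 cells, untreated or pretreated 18 h with a radiolabelled anti-CD37 antibody conjugate (~600 MBq/mg; 0.5 µg/ml RIVA, 1 µg/ml U-2932), were washed and seeded at 3,000 cells/well on plates pre-printed with the Selleck Cambridge Cancer Compound library. Doses were 10/100 nM (RIVA) or 10/1,000 nM (U-2932). RealTime-Glo luminescence was read daily from day 3 after 1 h at 37°C. Growth inhibition is 1 − RLU/mean of 48 untreated no-drug wells per plate.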

U-2932 [2] = assay: growth inhibition by drug plus 177Lu-lilotomab satetraxetan (1 - RLU/untreated control) (fraction); higher = stronger inhibition; conditions: 177Lu-lilotomab satetraxetan 1 ug/ml
Outline: as §1

RIVA [3] = assay: as above; conditions: 177Lu-lilotomab satetraxetan 0.5 ug/ml
Outline: as §1

RIVA [4] = assay: growth inhibition by drug alone (1 - RLU/untreated control) (fraction); higher = stronger inhibition; conditions: 177Lu-lilotomab satetraxetan 0 ug/ml
Outline: as §1

| SMILES | growth inhibition by drug alone (U-2932 [1]; 10 nM, time (day): 3) | growth inhibition by drug alone (U-2932 [1]; 10 nM, time (day): 4) | growth inhibition by drug alone (U-2932 [1]; 10 nM, time (day): 5) | growth inhibition by drug alone (U-2932 [1]; 10 nM, time (day): 6) | growth inhibition by drug alone (U-2932 [1]; 1000 nM, time (day): 3) | growth inhibition by drug alone (U-2932 [1]; 1000 nM, time (day): 4) | growth inhibition by drug alone (U-2932 [1]; 1000 nM, time (day): 5) | growth inhibition by drug alone (U-2932 [1]; 1000 nM, time (day): 6) | growth inhibition by drug plus 177Lu-lilotomab satetraxetan (U-2932 [2]; 10 nM, time (day): 3) | growth inhibition by drug plus 177Lu-lilotomab satetraxetan (U-2932 [2]; 10 nM, time (day): 4) | growth inhibition by drug plus 177Lu-lilotomab satetraxetan (U-2932 [2]; 10 nM, time (day): 5) | growth inhibition by drug plus 177Lu-lilotomab satetraxetan (U-2932 [2]; 10 nM, time (day): 6) | growth inhibition by drug plus 177Lu-lilotomab satetraxetan (U-2932 [2]; 1000 nM, time (day): 3) | growth inhibition by drug plus 177Lu-lilotomab satetraxetan (U-2932 [2]; 1000 nM, time (day): 4) | growth inhibition by drug plus 177Lu-lilotomab satetraxetan (U-2932 [2]; 1000 nM, time (day): 5) | growth inhibition by drug plus 177Lu-lilotomab satetraxetan (U-2932 [2]; 1000 nM, time (day): 6) | growth inhibition by drug plus 177Lu-lilotomab satetraxetan (RIVA [3]; 10 nM, time (day): 3) | growth inhibition by drug plus 177Lu-lilotomab satetraxetan (RIVA [3]; 10 nM, time (day): 4) | growth inhibition by drug plus 177Lu-lilotomab satetraxetan (RIVA [3]; 10 nM, time (day): 5) | growth inhibition by drug plus 177Lu-lilotomab satetraxetan (RIVA [3]; 10 nM, time (day): 6) | growth inhibition by drug plus 177Lu-lilotomab satetraxetan (RIVA [3]; 100 nM, time (day): 3) | growth inhibition by drug plus 177Lu-lilotomab satetraxetan (RIVA [3]; 100 nM, time (day): 4) | growth inhibition by drug plus 177Lu-lilotomab satetraxetan (RIVA [3]; 100 nM, time (day): 5) | growth inhibition by drug plus 177Lu-lilotomab satetraxetan (RIVA [3]; 100 nM, time (day): 6) | growth inhibition by drug alone (RIVA [4]; 10 nM, time (day): 3) | growth inhibition by drug alone (RIVA [4]; 10 nM, time (day): 4) | growth inhibition by drug alone (RIVA [4]; 10 nM, time (day): 5) | growth inhibition by drug alone (RIVA [4]; 10 nM, time (day): 6) | growth inhibition by drug alone (RIVA [4]; 100 nM, time (day): 3) | growth inhibition by drug alone (RIVA [4]; 100 nM, time (day): 4) | growth inhibition by drug alone (RIVA [4]; 100 nM, time (day): 5) | growth inhibition by drug alone (RIVA [4]; 100 nM, time (day): 6) |
| --- | --- | --- | --- | --- | --- | --- | --- | --- | --- | --- | --- | --- | --- | --- | --- | --- | --- | --- | --- | --- | --- | --- | --- | --- | --- | --- | --- | --- | --- | --- | --- | --- |
| CC(=O)[C@]1(O)Cc2c(O)c3c(c(O)c2[C@@H](O[C@H]2C[C@H](N)[C@H](O)[C@H](C)O2)C1)C(=O)c1ccccc1C3=O [Idarubicin HCl] | 0.517 | 0.599 | 0.684 | 0.751 | 0.962 | 0.973 | 0.977 | 0.98 | 0.584 | 0.712 | 0.817 | 0.881 | 0.972 | 0.979 | 0.981 | 0.985 | 0.924 | 0.947 | 0.964 | 0.971 | 0.831 | 0.89 | 0.913 | 0.939 |  |  |  |  |  |  |  |  |
| CO[C@H]1/C=C\C=C(/C)C(=O)NC2=CC(=O)C(NCCN(C)C)=C(C[C@@H](C)C[C@H](OC)[C@H](O)[C@@H](C)/C=C(\C)[C@@H]1OC(N)=O)C2=O [17-DMAG HCl (Alvespimycin)] | 0.163 | 0.099 | -0.033 | -0.0727 | 0.944 | 0.979 | 0.985 | 0.986 | 0.0703 | 0.119 | 0.177 | 0.21 | 0.956 | 0.982 | 0.988 | 0.99 | 0.602 | 0.624 | 0.637 | 0.653 | 0.96 | 0.98 | 0.982 | 0.987 | 0.132 | 0.103 | 0.0633 | -0.0974 | 0.922 | 0.953 | 0.961 | 0.96 |
| CNC(=O)[C@@H](NC(=O)[C@H](CC(C)C)[C@H](O)C(=O)NO)C(C)(C)C [Marimastat] | -0.0984 | -0.0992 | -0.103 | -0.269 | -0.124 | -0.117 | -0.167 | -0.336 | -0.127 | -0.0607 | 0.00218 | 0.096 | -0.0404 | -0.014 | 0.0136 | 0.157 | 0.34 | 0.438 | 0.469 | 0.492 | 0.34 | 0.431 | 0.449 | 0.457 | -0.274 | -0.343 | -0.475 | -0.556 | -0.508 | -0.486 | -0.476 | -0.599 |
| c1ccc(-c2nn3c(c2-c2ccnc4cc(OCCN5CCOCC5)ccc24)CCC3)nc1 | 0.0304 | 0.0254 | 0.0259 | -0.126 | 0.0168 | -0.0245 | -0.0928 | -0.157 | 0.0114 | 0.0692 | 0.139 | 0.155 | -0.0195 | 0.0208 | 0.0497 | 0.121 | 0.46 | 0.581 | 0.585 | 0.558 | 0.237 | 0.413 | 0.439 | 0.459 |  |  |  |  |  |  |  |  |
| O=C(Nc1cccc(Cl)c1)Nc1ncc(CCNc2ncnc3ccsc23)s1 | 0.0932 | 0.0546 | 0.111 | 0.319 | 0.16 | 0.209 | 0.218 | 0.355 | 0.0766 | 0.0714 | 0.202 | 0.505 | 0.201 | 0.317 | 0.351 | 0.495 | 0.463 | 0.543 | 0.579 | 0.666 | 0.389 | 0.481 | 0.511 | 0.596 | 0.0836 | 0.115 | 0.215 | 0.331 | 0.0102 | 0.0483 | 0.135 | 0.239 |
| Nc1ccc(C(=O)Nc2cccc(-c3nc(N4CCOCC4)c4oc5ncccc5c4n3)c2)cn1 | 0.123 | 0.0927 | 0.0179 | -0.0139 | 0.195 | 0.203 | 0.118 | 0.206 | 0.00496 | 0.0368 | 0.0937 | 0.133 | 0.163 | 0.259 | 0.223 | 0.329 | 0.467 | 0.548 | 0.558 | 0.579 | 0.541 | 0.566 | 0.558 | 0.533 |  |  |  |  |  |  |  |  |
| C[N+](C)([O-])CCNc1ccc(NCC[N+](C)(C)[O-])c2c1C(=O)c1c(O)ccc(O)c1C2=O [Banoxantrone dihydrochloride] | -0.0281 | -0.0255 | -0.149 | -0.168 | -0.0598 | -0.0493 | -0.082 | -0.106 | -0.00903 | 0.0168 | 0.0134 | -0.00428 | 0.0744 | 0.142 | 0.219 | 0.381 | 0.391 | 0.472 | 0.484 | 0.498 | 0.446 | 0.551 | 0.571 | 0.588 | -0.171 | -0.248 | -0.397 | -0.545 | -0.338 | -0.41 | -0.557 | -0.705 |
| CC(=O)O[C@@]12CO[C@@H]1C[C@H](O)[C@@]1(C)C(=O)[C@H](O)C3=C(C)[C@@H](OC(=O)[C@H](O)[C@@H](NC(=O)OC(C)(C)C)c4ccccc4)C[C@@](O)([C@@H](OC(=O)c4ccccc4)[C@H]21)C3(C)C [Docetaxel (Taxotere)] | 0.953 | 0.965 | 0.974 | 0.978 | 0.964 | 0.972 | 0.977 | 0.98 | 0.96 | 0.971 | 0.977 | 0.983 | 0.966 | 0.977 | 0.982 | 0.985 | 0.968 | 0.982 | 0.985 | 0.988 | 0.967 | 0.979 | 0.985 | 0.987 | 0.953 | 0.967 | 0.973 | 0.973 | 0.949 | 0.964 | 0.969 | 0.971 |
